Screens: PubChem, National Center for Advancing Translational Sciences (NCATS)
PLK1 PBD inh = blocks phosphopeptide binding to human PLK1 polo-box domain | Plk1 PBD binding of FITC phosphopeptide, fluorescence polarization | Potency, µM, inactives show max response, negative = inhibition, most hits filed as inhibitors | 360,000 compounds, 2.8% hits | AID 720504; also: potency is read from the fitted curve at half-maximal effect; series mostly up to about 57 µM; % is scaled to controls: 0 for no effect and ±100 for the full control effect; nearly all actives have a fitted effect of over 65% in size
hERG WT inh = blocks the wildtype human KCNH2 potassium channel | Q12809 | U2OS, BacMam KCNH2, thallium flux FluxOr; hits give low values | activity change, % at 1.84 µM | 340,000 compounds, 0.37% hits | AID 720551;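 active = maximum activity change below -70%; inconclusive = maximum activity change between -70% and -50%; inactive = maximum activity change above -50%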; also: % is scaled to controls: 0 for no effect and ±100 for the full control effect
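U2OS cells were transduced with wild-type KCNH2 virus (2.03 x 10^8 / mL) for 4 h at room temperature, then cultured overnight at 37 C. Thallium flux was read with FluxOr dye. Rate constants were normalized to DMSO controls.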
MBNL1 CUG block = MBNL1-poly(CUG) RNA binding inhibition | Q9NR56 | TR-FRET MBNL1-His/biotin-(CUG)12 binding, 665/545 ratio | Potency, µM (highest dose often 57.5 µM), for the others: at the top dose activity change, negative = inhibition, most hits filed as inhibitors | 280,000 compounds, 0.036% hits | AID 2675; active = well fitted inhibition curve with a large enough effect in the signal ratio, with a control signal flat, not every such curve was filed as active; inconclusive = small, poorly fitted or top-dose-only effect, or effect the other way, or a change in a side signal; inactive = no such curve, though single readings can be large or run the other way; the % refers to the signal ratio; also: potency is read from the fitted curve at half-maximal effect; % is scaled to controls: 0 for no effect and ±100 for the full control effect
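MBNL1-His + Biotin-(CUG)12, cpd titration 92 nM–58 uM; Tb anti-His Ab 0.055 ng/ul, SA-XL665 5 nM (final); 60 min RT; ratiometric 665/545 nm, Ex 340 nm; normalized to buffer and full-complex controls.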
VDR inh = vitamin D3 receptor (human) inhibition; Potency, µM, for inactives: max response, negative = inhibition, usual class: inhibitors; 400,000 compounds, 0.93% hits; P11473; VDR-SRC2-3 peptide fluorescence polarization, 2 h; also: potency is read from the fitted curve at half-maximal effect; % is scaled to controls: 0 for no effect and ±100 for the full control effect
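Two reagent solutions held at 4 deg C in the dark were dispensed, compounds pinned at 23 nl, and the mixture incubated 2 h at room temperature. Read-out: fluorescence polarization of VDR–SRC2-3 peptide binding.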
CBFb-RUNX1 inh = CBF-beta/RUNX1 interaction disruption; Q01196+Q13951; AlphaScreen CBFb-His/RUNX1-biotin binding, biochemical; Potency, µM (series often up to 59.8 µM), without a hit: at the highest dose activity, negative = inhibition, actives largely listed as inhibitors; 230,000 tested, under 10 active; also: % of control where 0% means no effect
Target sequence (Q01196 whole entry, looked up): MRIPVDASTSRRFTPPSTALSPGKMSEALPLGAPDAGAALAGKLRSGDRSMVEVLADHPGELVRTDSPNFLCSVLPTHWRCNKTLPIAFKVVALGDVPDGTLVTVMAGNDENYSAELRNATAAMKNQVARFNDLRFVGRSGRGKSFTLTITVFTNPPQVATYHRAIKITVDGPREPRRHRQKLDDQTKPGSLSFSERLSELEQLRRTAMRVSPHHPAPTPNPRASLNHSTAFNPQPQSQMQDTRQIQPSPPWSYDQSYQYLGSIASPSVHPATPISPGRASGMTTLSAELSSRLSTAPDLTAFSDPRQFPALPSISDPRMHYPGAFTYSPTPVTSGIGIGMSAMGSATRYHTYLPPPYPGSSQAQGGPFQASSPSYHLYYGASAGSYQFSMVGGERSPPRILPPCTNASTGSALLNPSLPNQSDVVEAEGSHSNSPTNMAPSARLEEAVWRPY
Target sequence (Q13951 whole entry, looked up): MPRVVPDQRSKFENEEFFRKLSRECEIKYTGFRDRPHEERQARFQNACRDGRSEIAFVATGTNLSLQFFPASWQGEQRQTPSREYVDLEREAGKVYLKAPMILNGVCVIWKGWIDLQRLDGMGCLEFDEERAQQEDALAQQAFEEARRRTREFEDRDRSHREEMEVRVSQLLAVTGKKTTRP
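Interaction loss through any mechanism counts as activity. Pre-formed complex of His-CBF-beta and biotin-RUNX1 (30 nM apiece) is incubated with compound 15 min, then with 50 ng nickel and 50 ng streptavidin beads for 90 min before AlphaScreen detection.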
KCNH2 3.1 inh = blocks the human KCNH2 3.1 channel isoform | U2OS KCNH2 3.1, thallium flux FluxOr; hits give low values | activity change, % (tested at about 1.8 µM) | 340,000 compounds, 0.95% hits;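 active = maximum activity change below -70%; inconclusive = maximum activity change from -70% to -50%; inactive = maximum activity change above -50%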;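 also: thallium influx rate constant from kinetic fluorescence after stimulation buffer; % is scaled to controls: 0 for no effect and ±100 for the full control effect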
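Normalized rate constant (relative to positive and negative DMSO controls) derived from a 2 min kinetic fluorescence read after stimulation; U2OS cells expressing the 3.1 isoform via virus at 1.77 x 10^8 /mL.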
Active calls of the source: *; i = inactive; u = inconclusive; x = no result shown; ! = not active in a repeat; [ ] = remark or other dose. Shown are actives, neighbours in structure and some others; about 3.8% of the full set was active somewhere. Unless noted, calls follow the shape of the dose curve; as a rule, active = well fitted curve in the direction sought with a large enough effect; inconclusive = small, poorly fitted or top-dose-only effect, or another doubt; inactive = no such curve, though single readings can be large; an effect the other way counts as inactive or inconclusive.

SMILES	PLK1 PBD inh	hERG WT inh	MBNL1 CUG block	VDR inh	CBFb-RUNX1 inh	KCNH2 3.1 inh
CNc1ccccc1C(C)(C)c1cc(C)[nH]n1	8.44µM*	x	0.3%	u	13.8%	7.4
C[C@H](CO)N1C[C@H](C)[C@@H](CN(C)C(=O)Nc2ccccc2)Oc2ccc(NC(=O)Nc3ccc4c(c3)OCO4)cc2C1=O	3.9%	-17.3	x	3.4%	x	-119.9*
Clc1ccc(C2=NNC(=NCc3ccc4c(c3)OCO4)SC2)cc1	16.8µM*	10.3	-1.1%	u	u	-13.9
COC(=O)c1ccc(CSc2nc3c(cnn3-c3ccc(C)c(C)c3)c(=O)[nH]2)o1	26.7µM*	-3.8	5.4%	-19.3%	6.0%	7.8
Cc1ccc(OC(=O)N(C)C[C@@H]2OCc3cn(nn3)CCCC(=O)N([C@@H](C)CO)C[C@H]2C)cc1	u	17.7	x	x	x	-70.3*
COc1ccc(-n2cc(CNCCc3nc(C)cc(C)n3)c(-c3ccccc3Cl)n2)cc1	-4.1%	-12.8	-16.7%	-2.0%	-3.1%	-49.3
Cc1cc(C)cc(Nc2cc(C(=O)NC3CCC(C)CC3)c3ccccc3n2)c1 (centres undefined)	x	x	x	-3.7%	x	x
CC(=O)Nc1ccc(C(=O)CSc2nnc3cc(C)c4ccccc4n23)cc1	x	x	x	13.2%	x	x
Cc1ccccc1OCCCn1c(CCNC(=O)C2CCCCC2)nc2ccccc21	x	x	x	0.9%	x	x
O=C(Nc1nc(-c2ccccn2)cs1)c1ccc([N+](=O)[O-])o1	13.4µM*	12.0	20.7%	-12.1%	x	2.5
CCOC(=O)c1cc2c(=O)n3ccccc3nc2n(CCCOC)c1=NC(=O)c1cc2ccccc2o1	x	x	x	-8.3%	x	x
Cn1cc(CN2CCC(C(=O)Nc3cccc(-c4cccc(F)c4)c3)CC2)cn1	5.3%	21.4	-1.2%	-2.2%	x	-35.9
O=C(COC(=O)c1ccco1)Nc1ccccc1[N+](=O)[O-]	-5.6%	-12.1	x	-21.4%	-8.5%	-4.8
Cc1ccc(S(=O)(=O)NCC(=O)NCC(=O)OCC(=O)N2CC(=O)Nc3ccccc32)cc1C	16.8µM*	x	-7.6%	-12.2%	9.7%	13.7
Brc1cc2c(cc1Br)OCCOCCOCCOCCO2	4.23µM*	9.7	x	28.2µM*	u	10.3
O=C1N=c2ccc(Br)cc2=C1c1sc(=S)n(NS(=O)(=O)c2ccccc2)c1O	23.8µM*	-46.4	5.3%	u	18.1%	-14.5
COC(=O)c1ccccc1C(=O)c1cccc2ccccc12	-14.8%	-3.2	u	-10.6%	x	11.0
Cc1ccc(NC(=O)c2cc(N3C(=O)C4CC=CCC4C3=O)ccc2N2CCOCC2)cc1Cl (centres undefined)	-4.8%	2.7	-3.3%	12.3%	11.0%	-6.2
N#CC(CCc1ccc([N+](=O)[O-])cc1)(CCc1ccc([N+](=O)[O-])cc1)C(N)=O	-13.5%	-92.9*	x	3.5%	x	-129.1*
O=C(O)CN1C(=O)/C(=C\c2cccc(OCc3ccc(Cl)cc3Cl)c2)SC1=S	21.2µM*	0.6	-0.1%	u	x	-0.2
CCCSc1ncc(Cl)c(C(=O)Nc2c(C(=O)Nc3ccc(C)cc3)oc3ccccc23)n1	x	x	x	4.2%	x	x
C[C@@H]1CN=C2N(CCNC(=O)CCC3CCCCC3)[C@H](Cc3ccc(O)cc3)CN21	u	-6.0	-2.3%	1.1%	8.5%	-14.0
CCN(CC)c1ccc(NC(=O)c2cnn(-c3ccccc3)c2-n2cccc2)c(C)c1	x	x	x	7.9%	x	x
Nc1cc(C(=O)O)ccc1Sc1ccccc1C(=O)O	10.6µM*	x	5.6%	u	-17.4%	6.7
Cc1ccc(C(=O)CCS(=O)(=O)c2ccc(Cl)cc2)cc1	u	7.2	-10.2%	u	x	-20.8
SMILES	PLK1 PBD inh	hERG WT inh	MBNL1 CUG block	VDR inh	CBFb-RUNX1 inh	KCNH2 3.1 inh
O=[N+]([O-])c1cc(S(=O)(=O)Nc2ccccc2)ccc1-n1nnc2ccccc21	-10.0%	-209.8*	u	-10.6%	-12.7%	-183.1*
COc1ccc(-c2cc(C(F)(F)F)n3nc(C(=O)Nc4cc(C(F)(F)F)ccc4Cl)cc3n2)cc1OC	x	x	x	5.7%	x	x
CC(C)Oc1ccc(CNC(=O)Cn2nc(N3CCN(c4ccccc4)CC3)ccc2=O)cc1	x	x	x	7.3%	x	x
CCCCOC(=O)c1ccc(NC(=O)Cc2coc3c(C)c(C)ccc23)cc1	x	x	x	19.1%	x	x
CC(=O)c1ccc(-c2cccc(C3C4C=CCCC4(C)C(=O)N3Cc3ccccc3)c2)cc1 (centres undefined)	x	x	x	u	-4.9%	x
Oc1ccc(/C=N/n2c(-c3ccco3)csc2=Nc2cccnc2)c(O)c1	-2.3%	9.4	-0.9%	0.6%	u	-2.1
CCc1sc(-c2cc3ccc(O)cc3oc2=O)nc1-c1ccc(C)cc1	x	x	x	-14.4%	x	x
CCn1c(=O)c2c(nc3n2CCCN3CCc2ccc(OC)c(OC)c2)n(C)c1=O	3.3%	1.3	-7.6%	4.1%	x	-71.9*
CCC(C)N(C)Cc1cccc(C2(O)CCN(S(=O)(=O)c3ccc(F)c(C)c3)CC2)c1 (centres undefined)	-16.6%	-42.6	-4.0%	-23.4%	1.3%	-100.2*
O=C(CNC(=O)c1ccco1)N/N=C/c1c[nH]c2ccccc12	-5.0%	-9.7	1.7%	-0.7%	6.4%	0.2
Cc1ccc(C(=O)n2ncn(C)c2=S)cc1	9.47µM*	-8.3	-7.4%	u	9.0%	2.2
Cc1ccc(S(=O)(=O)Nc2nc(C)c(NC(=O)OCCCl)s2)cc1	-14.0%	1.2	-9.6%	89.1µM*	-0.6%	-7.8
CCCn1ncc(CN2CCC(C(=O)Nc3cccc(-c4cccc(F)c4)c3)CC2)c1C	11.1%	u	-4.1%	2.0%	x	-85.3*
CCCCCCCCCCCCCCCC(=O)O	x	x	x	12.5%	x	x
CC(C)c1ccc(CNc2ccc(N3CCOCC3)cc2)cc1	-9.8%	-131.3*	1.5%	-28.2%	u	-175.4*
CC1CCc2c(sc(N)c2C(N)=O)C1 (centres undefined)	26.7µM*	-15.0	10.2%	u	14.1%	-1.2
CC(=O)Nc1ccc(S(=O)(=O)NCCC(=O)Nc2cccc(Cl)c2)cc1	-4.5%	3.0	-8.1%	u	x	10.0
c1ccc(-c2cn3nc(-c4ccccc4)c(-c4ccccc4)nc3n2)cc1	26.7µM*	-20.2	3.7%	4.6%	u	-20.2
COc1ccc(NC(=O)/C(=C\c2cccs2)NC(=O)c2ccco2)cc1	21.2µM*	1.2	11.9%	-10.6%	-0.5%	-12.0
CC/C(O)=C1\C(=O)CC(c2ccccc2)CC1=NCCc1c(C)[nH]c2ccc(C)cc12 (centres undefined)	-4.2%	-3.9	7.4%	-20.2%	4.9%[2.36 µM]	-12.3
